Experimental data taken from PubChem BioAssay AID1209 (Sanford-Burnham Center for Chemical Genomics, 2008).
Hit rate of the full screen: of about 190,000 compounds, about 810 (0.43%) were called active. No stated cut-off is given here; in the data, active means inhibition above about 50%; inactive means the rest. For the sample, actives were picked, then their nearest neighbours and some compounds at random.

These compounds were tested against Mannose-6-phosphate isomerase (Homo sapiens) (UniProt P34949) (assay: inhibitors of human PMI, primary screen, biochemical, fluorescence intensity, coupled assay (AID 1209;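 further: plate controls were DMSO vehicle for no effect and wells lacking substrate for full effect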)). Details: purified PMI enzyme, at 20 µM, active compounds read high.
Sequence of Mannose-6-phosphate isomerase (Homo sapiens) (P34949 whole entry, looked up): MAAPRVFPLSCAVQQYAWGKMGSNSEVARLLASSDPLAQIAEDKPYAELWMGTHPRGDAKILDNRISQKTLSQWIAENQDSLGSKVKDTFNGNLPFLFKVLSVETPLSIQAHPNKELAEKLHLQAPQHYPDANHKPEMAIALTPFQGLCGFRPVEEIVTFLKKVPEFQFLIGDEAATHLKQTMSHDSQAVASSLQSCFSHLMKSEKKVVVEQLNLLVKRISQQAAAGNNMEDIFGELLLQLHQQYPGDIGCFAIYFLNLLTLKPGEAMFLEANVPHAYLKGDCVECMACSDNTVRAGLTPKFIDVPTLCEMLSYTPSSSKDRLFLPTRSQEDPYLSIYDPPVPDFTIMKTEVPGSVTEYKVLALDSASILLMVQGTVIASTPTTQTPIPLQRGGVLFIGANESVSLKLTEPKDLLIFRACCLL

SMILES | inhibition
Cn1c(N=Nc2ccc(N3CCOCC3)cc2)[n+](C)c2ccccc21 | 15.1% (inactive)
CCOC(=O)C1=C(C)NC(=O)CC1c1cc2c(cc1Br)OCO2 (stereo unspecified) | 1.2% (inactive)
CC1=C(C)/C(=N\OS(=O)(=O)c2ccc(C)cc2)C=CC1=O | 75.6% (active)
CC(=O)n1cc(Nc2ccc([N+](=O)[O-])cc2)c2ccccc21 | -30.8% (inactive)
C=CCn1c(N)c(C(=O)NCC2CCCO2)sc1=S (stereo unspecified) | -2.2% (inactive)
O=C(O)CNC(=O)CC1S/C(=N/N=C2\CSC(=O)N2)NC1=O (stereo unspecified) | 59.9% (active)
O=C1/C(=C/c2cccnc2)SC(=NCc2ccccc2)N1Cc1ccccc1 | 7.3% (inactive)
Nc1ccc(SCC(=O)Nc2cccc([N+](=O)[O-])c2)cc1 | -7.1% (inactive)
Cc1cc([N+](=O)[O-])nn1CC(=O)Nc1sc2c(c1C(N)=O)CCCC2 | 10.8% (inactive)
CCN=c1scc(C)n1/N=C/c1ccc(O)c(O)c1O | 82.5% (active)
COc1ccc(OC)c(NC(=O)CN2C(=O)C3(OCCCO3)c3ccccc32)c1 | 11% (inactive)
Nc1cnn(Cc2ccccc2F)c1 | 18.2% (inactive)
CCOC(=O)c1c(C2COc3ccccc3O2)csc1NC(=O)c1ccccc1 (stereo unspecified) | 15.6% (inactive)
Cc1ccc(Cn2c(=O)sc3ccccc3c2=O)cc1 | 18.9% (inactive)
CC(=O)N1N=C(c2cccc(Cl)c2)OC1c1cccc([N+](=O)[O-])c1 (stereo unspecified) | 10.4% (inactive)
O=C(O)C1Sc2[nH]c(=O)sc2C2c3cc(Cl)ccc3OC(=O)C12 (stereo unspecified) | 50.4% (active)
O=C(CCNC(=O)c1ccccc1Cl)Nc1ccc(Br)c(C(F)(F)F)c1 | 15% (inactive)
Cc1ccc(C(=O)N/N=C\c2ccccc2[N+](=O)[O-])cn1 | -13.1% (inactive)
Cc1nc2c(C(=O)NCc3ccccc3)c[nH]n2c(=O)c1Cl | 12.3% (inactive)
CCOC(=O)C1C(c2ccc(O)c(OCC)c2)NC(=S)NC1(O)C(F)(F)F (stereo unspecified) | -6.6% (inactive)
N#CC1=C2SCN(Cc3ccccc3)CN2C(=O)CC1c1cccs1 (stereo unspecified) | 40.2% (inactive)
COc1cccc(NC(=O)C2CC(=O)n3cnnc3S2)c1 (stereo unspecified) | 51.1% (active)
CC(=O)c1[nH]c(C)c(C(C)=O)c1C | 11% (inactive)
O=C(NNC(=O)c1sccc1-n1cccc1)c1ccc(F)cc1 | 0.7% (inactive)
CCOC(=O)N1CCN(CCC(=O)c2ccc(OC)cc2)CC1 | 0.1% (inactive)
COC(=O)c1sc(=S)n(-c2cc(F)ccc2F)c1N | 55.8% (active)

SMILES | inhibition
CCN(C(=S)Nc1cccnc1)c1ccccc1 | 4% (inactive)
O=C(OCC1O[C@@H](OC(=O)c2cc(O)c(O)c(O)c2)[C@@H](OC(=O)c2cc(O)c(O)c(O)c2)[C@@H](OC(=O)c2cc(O)c(O)c(O)c2)[C@@H]1OC(=O)c1cc(O)c(O)c(O)c1)c1cc(O)c(O)c(O)c1 (stereo partly specified) | 57.2% (active)
O=c1c2ccccc2sn1-c1cc(S(=O)(=O)N2CCOCC2)ccc1N1CCOCC1 | 104% (active)
CC(=O)NC1C(=O)N=C(SCC(=O)NC2CCCCC2)NC1=O (stereo unspecified) | -8.4% (inactive)
O=C(CCc1ccccc1)OCC(=O)c1cccc([N+](=O)[O-])c1 | 3.7% (inactive)
Cc1c(Br)c(=O)oc2c(Br)c(O)ccc12 | -26.1% (inactive)
Cn1c(SCC(=O)NCC2CCCO2)nnc1-c1ccc(S(=O)(=O)N2CCCC2)cc1 (stereo unspecified) | -1.5% (inactive)
O=C(O)CNC(=O)CC1S/C(=N/N=C2/NC(=O)CS2)NC1=O (stereo unspecified) | 25.1% (inactive)
Cc1cccc(C)c1-n1cccc1/C=C1\SC(=S)N(c2cccc(C(=O)O)c2)C1=O | 1.3% (inactive)
CN(c1nnc(N)s1)C1CCCCC1 | -8.5% (inactive)
Cc1ccc(-c2nnc(-c3ccccc3)c(-c3ccccc3)n2)cc1 | 8.3% (inactive)
COCCNC(=O)c1ccc(CN2CCOCC2)cc1 | -8.4% (inactive)
N#Cc1c(N2CCCC(O)C2)nc(N)c2c(N)nc3c(c12)CC(=O)N3C12CC3CC(CC(C3)C1)C2 (stereo unspecified) | 64.7% (active)
Cc1conc1NC(c1cccs1)c1ccc2cccnc2c1O (stereo unspecified) | 13% (inactive)
COc1cc(-c2nnc(SCc3cc(=O)oc4cc(O)c(O)cc34)o2)cc(OC)c1OC | 60.1% (active)
CCc1ccc(C(=O)COC(=O)CCc2nc3ccccc3c(=O)[nH]2)cc1 | -28.6% (inactive)
O=c1[nH]c2cc3c(cc2cc1C(c1nnnn1CC1CCCO1)N1CCCC1)OCO3 (stereo unspecified) | -6.3% (inactive)
O=C(NC1CC1)C1CCN(c2ncnc3c2sc2cccc(F)c23)CC1 | 7.9% (inactive)
NC(=O)[C@@H]1CCNc2c(I)cc([N+](=O)[O-])cc2C(=O)N[C@@H](CO)C(=O)N[C@@H](Cc2ccc(O)cc2)C(=O)N1 | -42.9% (inactive)
COc1ccc2c(c1)-c1nc(/N=C/c3cccc(OC)c3O)sc1CC2 | 65.8% (active)
COC(=O)c1ccc(-c2nc(O)c3cnccn23)cc1 | -13.6% (inactive)
O=C(Cc1ccccc1)NCc1ccccn1 | -4.7% (inactive)
COc1cc(OC)cc(C(=O)NNC(=S)Nc2ccc(S(N)(=O)=O)cc2)c1 | -10.4% (inactive)
Cc1c(Cl)c(C(=O)NC2CCCC2)nn1C | -11.9% (inactive)
CCN=c1scc(-c2ccco2)n1/N=C/c1ccc(OC)c(O)c1 | -0.4% (inactive)
COc1cc(-c2nnc(SCc3cc(=O)oc4cc(C)ccc34)o2)cc(OC)c1OC | 12.5% (inactive)

SMILES | inhibition
CCNC(=S)N(Cc1ccco1)Cc1cc2cc3c(cc2[nH]c1=O)OCCO3 | 17.8% (inactive)
CCN(CC)c1ccc(NC(=O)c2ccccc2F)cc1S(=O)(=O)Nc1ccccc1OC | 15.4% (inactive)
COc1cccc2cc(C(C)N(CCCN3CCOCC3)C(=S)Nc3cccc(C)c3)oc12 (stereo unspecified) | 5.2% (inactive)
Cc1cccc(NC(=O)C2CCN(S(=O)(=O)c3c(C)noc3/C=C/c3ccco3)CC2)n1 | -3.8% (inactive)
O=C(Nc1ccc2c(c1)OC1(CCCC1)O2)C1CC1 | 0.2% (inactive)
Cc1cc(N=Cc2c(O)ccc3ccccc23)no1 | 43.9% (inactive)
CCN(CC)S(=O)(=O)c1ccc(NC(=O)C2CCCN(C(=O)c3ccc(Cl)cc3)C2)cc1 (stereo unspecified) | 14.2% (inactive)
N/C(=N/O)c1nc(N2CCCCC2)nc(N2CCCCC2)n1 | 2.2% (inactive)
CCN(CC)c1ccc(NC(=O)c2cccc(C)c2)cc1S(=O)(=O)Nc1ccccc1OC | 53.3% (active)
COc1ccccc1CNc1ccc(C(=O)O)cc1 | 1.8% (inactive)
CNc1nc2[nH]c(=O)c3c(c2s1)OC(N)=C(C#N)C3c1cccc(F)c1 (stereo unspecified) | 39.7% (inactive)
Oc1ccc(/C=N/n2c(-c3ccco3)csc2=Nc2cccnc2)c(O)c1 | -1.6% (inactive)
Cc1sc2ccc3sccc3c2[n+]1C | -21.2% (inactive)
CC1Cc2ccccc2N1C(=O)CSc1nnc(-c2ccc(S(=O)(=O)N3CCCC3)cc2)n1C (stereo unspecified) | 60.6% (active)
O=C(O)c1cc(NCc2c(F)cccc2Cl)ccc1N1CCOCC1 | 4.6% (inactive)
Cn1c(=Nc2ccc(N3CCOCC3)cc2)ccc2ccccc21 | 78.4% (active)
COc1ccc(NC(=S)Nc2ccc3nccnc3c2)cc1 | 83.8% (active)
CCOC(=O)C1CCN(Cc2ccc(O)c3ncccc23)CC1 | 67% (active)
COc1ccc(CCNC(=O)C2CC(=O)N(CCc3ccccc3)C2)cc1OC (stereo unspecified) | 0% (inactive)
COc1cc(C(=O)O)nc2ccccc12 | 26.7% (inactive)
CC(C)c1ccc(NC(=O)C2CC(=O)N=C(N)S2)cc1 (stereo unspecified) | 7.7% (inactive)
CC(=O)n1cc(C(C[N+](=O)[O-])SCCN)c2ccccc21 (stereo unspecified) | 6.6% (inactive)
CCN(CC)c1ccc(NC(=S)Nc2ccc(F)cc2)cc1 | 53.4% (active)
CSc1ccc(/C=C/c2ccc3cccc(O)c3n2)cc1 | -33.5% (inactive)
Cc1ccc(NS(=O)(=O)c2cc(C(=O)Nc3cccc(N(C)S(C)(=O)=O)c3)ccc2C)c(C)c1 | 5.7% (inactive)
COc1cc([N+](=O)[O-])ccc1NC(=O)/C=C/C(=O)O | -26.7% (inactive)

SMILES | inhibition
CC(C)c1ccc(O)c(NC(=S)NC(=O)CCc2ccccc2)c1 | 12.8% (inactive)
O=C(NC(=S)Nc1cc(S(=O)(=O)N2CCOCC2)ccc1N1CCOCC1)C1CCCC1 | -1.5% (inactive)
CC(Nc1oc(-c2ccco2)nc1C#N)c1ccccc1 (stereo unspecified) | 13.7% (inactive)
CC(C)(C)c1nc(SCC(=O)N2CC(=O)Nc3ccccc32)c2ccccc2n1 | 3.4% (inactive)
COc1ccc(C=Nc2ccc3[nH]ncc3c2)c(O)c1 | 47.9% (inactive)
COc1ccc(-c2csc(Nc3ccc(C)cn3)n2)cc1OC | 7.7% (inactive)
CCOC(=O)CC(=O)Nc1ccc(Br)cc1C(=O)O | 7.4% (inactive)
N#CC1=C2SCN(Cc3ccco3)CN2C(=O)CC1c1ccccc1F (stereo unspecified) | 43.7% (inactive)
O=C(Nc1nc(-c2ccc(Oc3ccccc3)cc2)cs1)C1=COCCO1 | 19.1% (inactive)
CCCOC(=O)c1c(N)sc(C(=O)OCC)c1C | 2.1% (inactive)
Cc1nc(NC(=O)c2ccccc2)sc1-c1csc(Nc2ccc(Cl)cc2)n1 | 53.1% (active)
O=c1[nH]c(-c2cccnc2)nc2ccccc12 | 7.1% (inactive)
CCCC[n+]1c(C)sc2cc(OC)ccc21 | 16.5% (inactive)
Cc1ccccc1C(=O)c1c[nH]c(C(=O)N2CCN(c3ccccc3F)CC2)c1 | 7.5% (inactive)
CC(C)(C(=O)O)n1cncn1 | -17.9% (inactive)
COc1ccccc1/C=N/NC1=NCCCCC1 | 2.7% (inactive)
Nn1c(SCC(=O)Nc2ccc3c(c2)OCO3)nnc1C1CC1 | 5.7% (inactive)
Cc1ccc2cc(N)ccc2n1 | 45.2% (inactive)
CN(C)c1cc(N/N=C\c2ccccc2)nc(N(C)C)n1 | 59.2% (active)
CC1=C(C)C(=O)C(CCCCC#CCCCC#CCO)=C(C)C1=O | -13.9% (inactive)
COc1ccccc1OCCOCCOc1ccc(C)cc1Br | 11.4% (inactive)
O=C(CSc1nnc(-c2ccc(OC(F)F)cc2)o1)N1CCOCC1 | -4.5% (inactive)
O=[N+]([O-])c1ccc(-c2cn(-c3ccccc3)c(=S)[nH]2)cc1 | -1.9% (inactive)
